# Reference: PMC4336329 (PLoS ONE, 2015)
# The campaign covered roughly 310,000 compounds. About 14,000 (4.5%) showed an effect of 50% or more. Effects have a minus sign here. This excerpt belongs to a sample that is enriched for strong results.
# Target: human ether-à-go-go-related gene (hERG) potassium channel (human, UniProt Q12809)
# Experiment: primary screen, population patch clamp on CHO cells stably expressing hERG; higher = less effect of the substance
# 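Further: peak tail current of the secondary pulse compared with the same well before compound.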
# human ether-à-go-go-related gene (hERG) potassium channel, sequence (Q12809 whole entry, looked up): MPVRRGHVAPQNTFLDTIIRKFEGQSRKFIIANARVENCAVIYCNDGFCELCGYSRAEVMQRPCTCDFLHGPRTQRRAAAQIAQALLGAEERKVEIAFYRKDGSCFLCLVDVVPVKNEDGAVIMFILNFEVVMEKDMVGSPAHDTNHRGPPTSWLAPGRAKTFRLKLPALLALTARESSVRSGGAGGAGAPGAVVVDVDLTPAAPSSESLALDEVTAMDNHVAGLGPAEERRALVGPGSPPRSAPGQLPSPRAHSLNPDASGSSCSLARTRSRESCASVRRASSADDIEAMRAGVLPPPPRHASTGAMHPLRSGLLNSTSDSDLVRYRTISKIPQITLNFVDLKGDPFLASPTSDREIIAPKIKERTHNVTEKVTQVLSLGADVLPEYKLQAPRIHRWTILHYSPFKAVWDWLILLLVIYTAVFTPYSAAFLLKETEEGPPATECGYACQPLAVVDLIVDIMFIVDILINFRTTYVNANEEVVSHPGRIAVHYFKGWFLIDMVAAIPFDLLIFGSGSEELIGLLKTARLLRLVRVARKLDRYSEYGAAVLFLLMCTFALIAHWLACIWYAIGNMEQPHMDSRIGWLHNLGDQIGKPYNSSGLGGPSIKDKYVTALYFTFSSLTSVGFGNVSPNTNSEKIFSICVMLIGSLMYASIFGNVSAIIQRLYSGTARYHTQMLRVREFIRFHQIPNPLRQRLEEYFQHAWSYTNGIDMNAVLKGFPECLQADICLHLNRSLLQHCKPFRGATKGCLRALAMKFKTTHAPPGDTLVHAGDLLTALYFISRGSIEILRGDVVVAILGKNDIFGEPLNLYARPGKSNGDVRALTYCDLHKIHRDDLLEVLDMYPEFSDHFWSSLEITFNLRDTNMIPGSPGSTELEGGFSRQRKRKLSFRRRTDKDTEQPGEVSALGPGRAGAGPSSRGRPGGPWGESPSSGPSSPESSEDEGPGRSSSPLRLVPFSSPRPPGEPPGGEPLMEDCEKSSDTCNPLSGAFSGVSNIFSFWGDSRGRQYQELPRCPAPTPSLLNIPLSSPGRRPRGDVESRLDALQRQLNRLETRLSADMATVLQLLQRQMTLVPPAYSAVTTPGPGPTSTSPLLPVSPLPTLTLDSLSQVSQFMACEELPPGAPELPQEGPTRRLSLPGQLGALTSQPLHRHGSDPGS
row,SMILES,"hERG current change (%, negative = inhibition) at 10uM [%]"
1,CCC(Sc1nc2cc(OC)c(OC)cc2c(=O)n1Cc1ccco1)C(=O)NCCOC (stereo not drawn),-28.2
2,COCCCNCC(O)COc1cccc2[nH]c(C)cc12 (stereo not drawn),10
3,CC(C)=C(NC(=O)c1ccccc1)C(=O)NCCc1nc2ccccc2[nH]1,9.91
4,CCn1c(CSc2ncn[nH]2)nc2cc(C(=O)O)ccc21,-4.97
5,O=C(CSC1CC(=O)N(c2ccc(C(=O)O)cc2)C1=O)Nc1ccc2ccccc2c1 (stereo not drawn),15.8
6,Cc1ccc(N2CC(C(=O)N3CCC(C(=O)Nc4ccc(Br)cc4)CC3)CC2=O)cc1 (stereo not drawn),-64.2
7,O=C(c1ccc2ccccc2c1)N1CCN(S(=O)(=O)/C=C/c2ccccc2)CC1,-31.9
8,COc1ccc(S(=O)(=O)N2CCC3(CC2)CC(=O)c2ccccc2O3)cc1C,-3.6
9,CCCNC(=S)N1CCN(c2nc(C)nc3sc4c(c23)CCCC4)CC1,-31.5
10,O=C(NCC1CCCO1)c1ccc(S(=O)(=O)N2CCC(c3nc4ccc(Cl)cc4[nH]3)CC2)cc1 (stereo not drawn),-18
11,O=C(NCCc1ccccc1)C1CCN(Cc2ccccc2F)CC1.O=C(O)C(=O)O,1.53
12,COc1ccc(C(=O)NCCCNC(=O)c2ccccn2)cc1,10.8
13,O=S(=O)(Nc1cc(C(F)(F)F)ccc1N1CCOCC1)c1ccccc1,4.09
14,FC(F)(F)Oc1ccc(NC2=NCCCS2)cc1,-24.4
15,C=CCSC1=C(C#N)C2(CCCCC2)C(C#N)C(=O)N1 (stereo not drawn),-3.87
16,Cc1occc1-c1nnc(SCC(=O)N2CCN(c3ccc(F)cc3)CC2)n1C,-58.5
17,Cc1ccc(O)c(NC(=O)C2CC(c3ccc(F)cc3)=NO2)c1 (stereo not drawn),-3.98
18,COc1ccc(N=C2SC(CC(=O)Nc3ccccc3)C(=O)N2CCN2CCOCC2)cc1 (stereo not drawn),-23.1
19,CC(C)(C)n1cnc2cc(NC(=O)c3ccccc3)ccc21,-9.28
20,CN(C)CCCNc1ncnc2sc(-c3ccccc3)cc12.O=C(O)C(=O)O,-60.2
21,Cc1cc(C(=O)N2CCCC(C(=O)c3cccc4ccccc34)C2)nc(C)n1 (stereo not drawn),-2.09
22,O=C(COC(=O)CCC(=O)c1ccc(F)cc1)Nc1ccc2[nH]c(=O)[nH]c2c1,-3.65

row,SMILES,"hERG current change (%, negative = inhibition) at 10uM [%]"
1,Cc1cc(COC(=O)C2N3C(=O)[C@@H](NC(=O)COc4ccccc4)[C@H]3SC2(C)C)on1 (stereo partly drawn),-56.2
2,COC(=O)Cc1c(O)ccn(CCc2ccccc2)c1=O,51.2
3,COc1ccccc1Nc1nnc(SCc2cc(=O)n3cc(C)ccc3n2)s1,-12.8
4,NC1=NC(=O)/C(=C\c2ccc(-c3ccc(Cl)cc3)o2)S1,9.15
5,CCn1c(SCC(=O)NNC(=O)c2ccc(C)cc2)nnc1-c1ccncc1,-0.879
6,O=C(Nc1ccc(F)cc1)N(CCCN1CCOCC1)Cc1cc2cc3c(cc2[nH]c1=O)OCO3,-49.3
7,COc1ccc(Nc2cc(C)nc3ncnn23)cc1Cl,-39.5
8,COCCN(C(=S)Nc1cc(C)ccc1C)C(C)c1cccnc1 (stereo not drawn),-25.4
9,CCN(CC)CCC(c1ccc(OC)cc1)c1c(O)cc(OC)cc1OC (stereo not drawn),-66.4
10,Cc1cc(C)cc(N2CCCn3c2nc2c3c(=O)[nH]c(=O)n2C)c1,13.6
11,Cc1cc(C)c(NC(=O)CSc2nnc(CN3CCOCC3)n2C)c(C)c1,13.5
12,CC(=O)c1cc(CN2CCC(C(=O)Nc3cccc(-c4cscn4)c3)CC2)cs1,-30.5
13,Cc1cc(NC(=O)CSc2nc3c(C)c(C)ccc3cc2C)no1,-44.6
14,CCOc1ccc(NC(=O)CN(C)C(=O)C2CCN(c3ncnc4sc(C)c(C)c34)CC2)cc1OCC,-58.2
15,Cc1cccc(N2CCN(S(=O)(=O)c3ccc4c(c3)NC(=O)C(C)S4)CC2)c1C (stereo not drawn),-2.54
16,N#Cc1c(NCCO)nc(NCc2ccccc2)c2c1CCN(Cc1ccccc1)C2,-27.1
17,Cc1ccc(S(=O)(=O)N2CCOCC2)cc1C(=O)N(C)CCOc1ccc(Cl)cc1,-64
18,Cc1ccc(CN2CCN(CC(=O)O)C2=O)cc1,41.5
19,CCOC(=O)c1oc2ccccc2c1CN1CCOCC1.Cl,-4.56
20,Fc1ccccc1N1CCN(C2CCCN(Cc3ccccc3C(F)(F)F)C2)CC1 (stereo not drawn),-5.91
21,Nn1cnnc1SCC(=O)Nc1ccc(C2CCCCC2)cc1,12.5
22,CCc1ccc2[nH]c(=O)c(C(c3nnnn3Cc3ccc(OC)cc3)N3CCOCC3)cc2c1 (stereo not drawn),-19.1

row,SMILES,"hERG current change (%, negative = inhibition) at 10uM [%]"
1,COc1cccc(OCCNS(=O)(=O)c2cccc([N+](=O)[O-])c2)c1,-8.19
2,NC(=O)CC(NC(=O)c1cccc(Br)c1)c1ccc(N2CCN(c3ccc(F)cc3)CC2)c([N+](=O)[O-])c1 (stereo not drawn),-2.08
3,Clc1c(CSc2nc3ccccc3o2)nc2sccn12,5.65
4,CN(C)CCN(C(=O)c1cccc2ccccc12)c1nc2cc3c(cc2s1)OCO3.Cl,-22.3
5,COC(=O)c1ccccc1NC(=O)c1ccc(COc2cccc3ccccc23)o1,0.342
6,Cc1ccc(S(=O)(=O)N2CCN(c3ccc(C(F)(F)F)cc3[N+](=O)[O-])CC2)cc1,-30.8
7,O=C(Nc1cccc(Cl)c1)N(CCN1CCOCC1)Cc1ccccc1F,-49.6
8,O=C(NCc1ccco1)C1CC(c2ccc(Cl)c(Cl)c2)=NO1 (stereo not drawn),8.51
9,O=C(O)CCC(=O)c1ccc2c(c1)OCCO2,1.89
10,Cc1ccc(CNC(=O)COC(=O)Cn2nc(C)c([N+](=O)[O-])c2C)cc1,-16.3
11,Cc1nc2ccc(NC(=O)c3cc(Cl)ccn3)cc2s1,17.4
12,COc1cc(NC(=O)COC(=O)/C=C/c2ccc(Cl)cc2Cl)cc(OC)c1,5.23
13,O=C(NCCCn1ncc2ccccc21)c1cc(COc2c(F)cccc2F)on1,6.73
14,CCOCCCN(C)C1CCN(C(=O)c2oc3ccccc3c2NC(=O)Cc2ccc(F)cc2)CC1,-77.8
15,O=[N+]([O-])c1cc(/C=N/O)ccc1Sc1ccccc1,13.7
16,Cc1nc2cc(NC(=O)Nc3ccc(Br)cc3)ccc2o1,9.81
17,O=C(N/N=C\c1ccc([N+](=O)[O-])o1)C1COc2ccccc2O1 (stereo not drawn),-67.4
18,O=C(N/N=C\c1cccnc1)C1c2ccccc2Oc2ccccc21,0.415
19,Cc1ccc(-c2nc(CSCC(=O)N3CCN(C(=O)c4ccco4)CC3)c(C)o2)cc1,-32.7
20,Cc1ccc(NC(=O)C2CCN(S(=O)(=O)c3c(C)noc3/C=C/N(C)C)CC2)cc1,-5.19
21,Cc1cc(NC(=O)Nc2ccc(OCc3ccccc3)cc2)n(C)n1,23.8
22,Clc1ccccc1Cn1nnc2c(Nc3ccccc3)ncnc21,-0.775

row,SMILES,"hERG current change (%, negative = inhibition) at 10uM [%]"
1,Cc1nc2cc(NC(=O)c3ccc([N+](=O)[O-])s3)ccc2s1,-9.99
2,CC(C)CC(=O)Nc1cccc(-c2nc3ccccc3[nH]2)c1,-16.5
3,CCCCCc1cc(=O)oc2c(C(CCN3CCCC(C)C3)c3cc(OC)c(OC)c(OC)c3)c(OC)cc(OC)c12 (stereo not drawn),-64.4
4,CC(C)Cn1c(=O)c2c(nc3n2CCCN3CCc2ccccc2)n(C)c1=O,-76
5,CCOc1cc(C)nc(N2CCC(C(=O)Nc3ccccc3OCC)CC2)n1,5.62
6,Cc1ccc(N2CCN(c3cc(C)nc4nc(C)nn34)CC2)c(C)c1,-72.6
7,O=[N+]([O-])c1ccc(-c2ccc(S(=O)(=O)NCCN3CCCC3)cc2)cc1,-77.7
8,Cc1ccc(C(=O)CCC(=O)N2CCC(C(N)=O)CC2)cc1,32
9,Cn1cccc1-c1nc2ccc(NC(=O)c3cccs3)cc2[nH]1,-53.3
10,Cc1nnc(SCC(=O)NC2CCCCCC2)n1C,23.4
11,CC(C)=CCN1CCN(Cc2cccnc2)CC1CCO (stereo not drawn),-1.24
12,CCCCCC[N+](C)(C)CC/C=C1/c2ccccc2Sc2ccc(Cl)cc21.[Br-],-75.2
13,CCc1cc(=O)oc2cc(C)cc(OC(C)C(=O)NCCN3CCOCC3)c12 (stereo not drawn),4.16
14,COc1ccc(NC(C)=O)cc1NC(=O)CN1CCN(S(=O)(=O)c2ccc(C(C)C)cc2)CC1,-9.86
15,CCOc1cccc(OCCCOc2cccc3cccnc23)c1,-8.52
16,O=C(CN1CCCN(S(=O)(=O)c2ccc(F)cc2)CC1)Nc1cccc(F)c1,-50.3
17,COc1cccc(CN2CCN(CC(=O)Nc3ccccc3Cl)CC2)c1,-72
18,O=C(Nc1ccnn1C1CCN(C2CCC2)CC1)c1cccc(F)c1,-12.5
19,c1ccc2c(c1)OCCOCCOCCOCCOc1ccccc1OCCOCCOCCO2,-62.1
20,Cc1ccccc1NC(=O)c1cccc(S(=O)(=O)Oc2ccc([N+](=O)[O-])cc2)c1,-24.5
21,CSC(=NC#N)N1CCN(c2ccccc2)CC1,-2.95
